This is an account of results in PMC11006913.

Holding throughout (assay): PBM; 200 nM protein, PBS
What all share (details): dsDNA, one strand shown

Assay [1] addresses PROP1 (Homo sapiens, UniProt O75360 56-141).
Assay [2] addresses PROP1 (Homo sapiens, UniProt O75360 56-141, R99H).
Assay [3] addresses PROP1 (Homo sapiens, UniProt O75360 56-141, F88S).
In the next assay the target is VAX1 (Homo sapiens, UniProt Q5SQQ9 86-172).
VAX1, sequence (Q5SQQ9 86-172): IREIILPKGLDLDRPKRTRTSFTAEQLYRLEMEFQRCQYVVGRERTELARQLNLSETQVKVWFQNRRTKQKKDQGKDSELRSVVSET

PROP1 (Homo sapiens, UniProt O75360 56-141, F88S), sequence (O75360 56-141 F88S): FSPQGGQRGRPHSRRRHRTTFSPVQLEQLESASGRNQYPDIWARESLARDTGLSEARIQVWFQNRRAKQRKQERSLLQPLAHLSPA
PROP1 (Homo sapiens, UniProt O75360 56-141, R99H), sequence (O75360 56-141 R99H): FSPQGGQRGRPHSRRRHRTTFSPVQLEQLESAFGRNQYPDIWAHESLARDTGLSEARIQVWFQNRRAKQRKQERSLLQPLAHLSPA
PROP1 (Homo sapiens, UniProt O75360 56-141), sequence (O75360 56-141): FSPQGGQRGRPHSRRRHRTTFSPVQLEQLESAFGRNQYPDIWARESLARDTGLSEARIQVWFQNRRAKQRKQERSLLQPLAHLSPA

For CCTTCGGC, the binding signal in the assay with PROP1 [1] was 6.66 upbm affinity estimate (log intensity, higher = more binding, comparable within an allelic series); with PROP1 [2] it was 6.64 upbm affinity estimate (log intensity, higher = more binding, comparable within an allelic series); in the assay with PROP1 [3] it was 6.53 upbm affinity estimate (log intensity, higher = more binding, comparable within an allelic series).

As for ACGGTAGG, the binding signal is 6.51 upbm affinity estimate (log intensity, higher = more binding, comparable within an allelic series) in the assay with PROP1 [1]; 6.62 upbm affinity estimate (log intensity, higher = more binding, comparable within an allelic series) in the assay with PROP1 [2]; 6.62 upbm affinity estimate (log intensity, higher = more binding, comparable within an allelic series) with PROP1 [3].

Turning to GGGTCGGA, the binding signal was 6.69 upbm affinity estimate (log intensity, higher = more binding, comparable within an allelic series) with PROP1 [1]; 6.78 upbm affinity estimate (log intensity, higher = more binding, comparable within an allelic series) in the assay with PROP1 [2]; 6.58 upbm affinity estimate (log intensity, higher = more binding, comparable within an allelic series) with PROP1 [3].

On to CCGATGGC, for which the binding signal with PROP1 [1] was 6.65 upbm affinity estimate (log intensity, higher = more binding, comparable within an allelic series); with PROP1 [2] it was 6.61 upbm affinity estimate (log intensity, higher = more binding, comparable within an allelic series); with PROP1 [3] it was 6.61 upbm affinity estimate (log intensity, higher = more binding, comparable within an allelic series).

Regarding GCGGACGC, the binding signal with PROP1 [1] was 6.53 upbm affinity estimate (log intensity, higher = more binding, comparable within an allelic series); in the assay with PROP1 [2] it was 6.66 upbm affinity estimate (log intensity, higher = more binding, comparable within an allelic series); with PROP1 [3] it was 6.56 upbm affinity estimate (log intensity, higher = more binding, comparable within an allelic series).

For GTCTCGAA, the binding signal was 6.78 upbm affinity estimate (log intensity, higher = more binding, comparable within an allelic series) with PROP1 [1]; 6.8 upbm affinity estimate (log intensity, higher = more binding, comparable within an allelic series) with PROP1 [2]; 7.1 upbm affinity estimate (log intensity, higher = more binding, comparable within an allelic series) in the assay with PROP1 [3].

As for ATCACTAA, the binding signal with PROP1 [1] was 8.89 upbm affinity estimate (log intensity, higher = more binding, comparable within an allelic series); in the assay with PROP1 [2], 8.2 upbm affinity estimate (log intensity, higher = more binding, comparable within an allelic series); with PROP1 [3], 7.19 upbm affinity estimate (log intensity, higher = more binding, comparable within an allelic series).

Turning to AATTCAAC, the binding signal is 8.25 upbm affinity estimate (log intensity, higher = more binding, comparable within an allelic series) in the assay with PROP1 [1]; 7.78 upbm affinity estimate (log intensity, higher = more binding, comparable within an allelic series) in the assay with PROP1 [2]; 7.25 upbm affinity estimate (log intensity, higher = more binding, comparable within an allelic series) with PROP1 [3].

CCTGTTAG: the binding signal with PROP1 [1] is 8.32 upbm affinity estimate (log intensity, higher = more binding, comparable within an allelic series); with PROP1 [2], 8.15 upbm affinity estimate (log intensity, higher = more binding, comparable within an allelic series); with PROP1 [3] it was 7.19 upbm affinity estimate (log intensity, higher = more binding, comparable within an allelic series).

For the sequence AGGGCCGC, the binding signal with PROP1 [1] is 6.72 upbm affinity estimate (log intensity, higher = more binding, comparable within an allelic series); in the assay with PROP1 [2], 6.82 upbm affinity estimate (log intensity, higher = more binding, comparable within an allelic series); in the assay with PROP1 [3], 6.5 upbm affinity estimate (log intensity, higher = more binding, comparable within an allelic series).

In the case of CCGAGTTA, the binding signal is 8.19 upbm affinity estimate (log intensity, higher = more binding, comparable within an allelic series) with PROP1 [1] and 7.14 upbm affinity estimate (log intensity, higher = more binding, comparable within an allelic series) with PROP1 [3].

For AGGCCAGG, the binding signal with PROP1 [1] is 6.77 upbm affinity estimate (log intensity, higher = more binding, comparable within an allelic series); with PROP1 [2] it was 6.97 upbm affinity estimate (log intensity, higher = more binding, comparable within an allelic series); in the assay with PROP1 [3] it was 6.49 upbm affinity estimate (log intensity, higher = more binding, comparable within an allelic series).

On to GACATTAC, for which the binding signal with PROP1 [1] was 8.23 upbm affinity estimate (log intensity, higher = more binding, comparable within an allelic series); with PROP1 [2], 7.84 upbm affinity estimate (log intensity, higher = more binding, comparable within an allelic series); in the assay with PROP1 [3] it was 7.27 upbm affinity estimate (log intensity, higher = more binding, comparable within an allelic series).

As to AACTAAGC, the binding signal with VAX1 is 9.21 upbm affinity estimate (log intensity, higher = more binding, comparable within an allelic series).

On to ATCAACGG, for which, in the assay with VAX1, the binding signal was 9.55 upbm affinity estimate (log intensity, higher = more binding, comparable within an allelic series).

In the case of TGATTACA, the binding signal was 9.42 upbm affinity estimate (log intensity, higher = more binding, comparable within an allelic series) in the assay with PROP1 [1]; 8.57 upbm affinity estimate (log intensity, higher = more binding, comparable within an allelic series) with PROP1 [2]; 7.5 upbm affinity estimate (log intensity, higher = more binding, comparable within an allelic series) with PROP1 [3].

With CCTGTTAC, the binding signal with PROP1 [1] is 7.8 upbm affinity estimate (log intensity, higher = more binding, comparable within an allelic series); with PROP1 [3], 7.11 upbm affinity estimate (log intensity, higher = more binding, comparable within an allelic series).

Regarding GGTGCACC, the binding signal is 6.54 upbm affinity estimate (log intensity, higher = more binding, comparable within an allelic series) with PROP1 [1]; 6.58 upbm affinity estimate (log intensity, higher = more binding, comparable within an allelic series) with PROP1 [2]; 6.7 upbm affinity estimate (log intensity, higher = more binding, comparable within an allelic series) with PROP1 [3].

AATTGGCG: the binding signal with PROP1 [1] was 9.12 upbm affinity estimate (log intensity, higher = more binding, comparable within an allelic series); in the assay with PROP1 [2] it was 8.88 upbm affinity estimate (log intensity, higher = more binding, comparable within an allelic series); with PROP1 [3] it was 7.29 upbm affinity estimate (log intensity, higher = more binding, comparable within an allelic series).

As for GTCAGGAC, the binding signal in the assay with PROP1 [1] is 6.88 upbm affinity estimate (log intensity, higher = more binding, comparable within an allelic series); with PROP1 [2] it was 6.96 upbm affinity estimate (log intensity, higher = more binding, comparable within an allelic series); in the assay with PROP1 [3] it was 6.86 upbm affinity estimate (log intensity, higher = more binding, comparable within an allelic series).

On to AATCTATA, for which the binding signal is 8.79 upbm affinity estimate (log intensity, higher = more binding, comparable within an allelic series) with PROP1 [1]; 8.14 upbm affinity estimate (log intensity, higher = more binding, comparable within an allelic series) with PROP1 [2]; 7.56 upbm affinity estimate (log intensity, higher = more binding, comparable within an allelic series) in the assay with PROP1 [3].

Regarding TACCCTAA, the binding signal in the assay with PROP1 [1] is 8.09 upbm affinity estimate (log intensity, higher = more binding, comparable within an allelic series); in the assay with PROP1 [3], 7.04 upbm affinity estimate (log intensity, higher = more binding, comparable within an allelic series).

Consider CCCGCGCA, for which the binding signal with PROP1 [1] was 6.78 upbm affinity estimate (log intensity, higher = more binding, comparable within an allelic series); in the assay with PROP1 [2], 6.9 upbm affinity estimate (log intensity, higher = more binding, comparable within an allelic series); with PROP1 [3], 6.76 upbm affinity estimate (log intensity, higher = more binding, comparable within an allelic series).

Take ATGACCAA: the binding signal with PROP1 [1] was 8.15 upbm affinity estimate (log intensity, higher = more binding, comparable within an allelic series); with PROP1 [3], 7.17 upbm affinity estimate (log intensity, higher = more binding, comparable within an allelic series).

With AAGTTAAG, the binding signal was 7.89 upbm affinity estimate (log intensity, higher = more binding, comparable within an allelic series) with PROP1 [1] and 7.07 upbm affinity estimate (log intensity, higher = more binding, comparable within an allelic series) with PROP1 [3].

With AGTAAATA, the binding signal with PROP1 [1] was 8.94 upbm affinity estimate (log intensity, higher = more binding, comparable within an allelic series); in the assay with PROP1 [2], 8.48 upbm affinity estimate (log intensity, higher = more binding, comparable within an allelic series); with PROP1 [3], 7.6 upbm affinity estimate (log intensity, higher = more binding, comparable within an allelic series).
